A short description of assay [1]: sensitizers of A549 cells to miR-34 induction, primary screen, imaging, A549 dox-inducible miR-34, nuclei and caspase counts (AID 1347080;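 active means compounds whose cell count with miR-34 switched on is under 0.7 times the count with it off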). The note with it: A549 miR-34 inducible, Hoechst nuclei count, 48 h.
A short description of assay [2]: survival rescue of mitochondrial mutant cells in low glucose, primary screen, MELAS cybrids, Rieske KO mouse fibroblasts, CellTiter-Glo (AID 1508586;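 active means mean z-score across replicates of 1.96 or higher in either the MELAS or the Rieske mutant cell line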;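 further: z relative to plate mean and SD of compound and empty wells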). Background: ATP-based viability assays read luminescence as a measure of living cells.
Assay [3] in a line: ovarian cancer cell viability with rucaparib, profiling panel, oncology-focused library, rucaparib conditional (AID 1508598). The note with it: patient-derived ovarian cancer cells, CellTiter-Glo viability, 144 h, stronger effect = lower value.
[4] abbreviates: stronger effect = lower value, cell number ratio, induced over uninduced.
The mark [5] stands for this setting: measured here: relative caspase fold change +Dox/-Dox.
Where [6] appears, read: measured here: total cells with miR-34 induction, stronger effect = lower value.
Setting [7] is: measured here: total cells without miR-34 induction.
Setting [8] is: MELAS cybrid survival, CellTiter-Glo 48 h, stronger effect = higher value.
Setting [9] is: Rieske KO mouse fibroblast survival, CellTiter-Glo 72 h.
The mark [10] stands for this setting: at 0.000305 µM, OCI-C5x cells, with rucaparib 10 µM, 100% = cells with rucaparib alone.
Where [11] appears, read: at 0.000305 µM, OCI-C5x cells, without rucaparib.
Setting [12] is: at 0.000305 µM, OCI-P5x cells, with rucaparib 20 µM, 100% = cells with rucaparib alone.
Setting [13] is: at 0.000305 µM, OCI-P5x cells, without rucaparib.
[14] abbreviates: at 0.00122 µM, OCI-C5x cells, with rucaparib 10 µM, 100% = cells with rucaparib alone.
[15] abbreviates: at 0.00122 µM, OCI-C5x cells, without rucaparib.
Setting [16] is: at 0.00122 µM, OCI-P5x cells, with rucaparib 20 µM, 100% = cells with rucaparib alone.
Setting [17] is: at 0.00122 µM, OCI-P5x cells, without rucaparib.
The mark [18] stands for this setting: at 0.00488 µM, OCI-C5x cells, with rucaparib 10 µM, 100% = cells with rucaparib alone.
Where [19] appears, read: at 0.00488 µM, OCI-C5x cells, without rucaparib.
[20] abbreviates: at 0.00488 µM, OCI-P5x cells, with rucaparib 20 µM, 100% = cells with rucaparib alone.
[21] abbreviates: at 0.00488 µM, OCI-P5x cells, without rucaparib.
[22] abbreviates: at 0.0195 µM, OCI-C5x cells, with rucaparib 10 µM, 100% = cells with rucaparib alone.
[23] abbreviates: at 0.0195 µM, OCI-C5x cells, without rucaparib.
The mark [24] stands for this setting: at 0.0195 µM, OCI-P5x cells, with rucaparib 20 µM, 100% = cells with rucaparib alone.
The mark [25] stands for this setting: at 0.0195 µM, OCI-P5x cells, without rucaparib.
Where [26] appears, read: at 0.0781 µM, OCI-C5x cells, with rucaparib 10 µM, 100% = cells with rucaparib alone.
The mark [27] stands for this setting: at 0.0781 µM, OCI-C5x cells, without rucaparib.
The mark [28] stands for this setting: at 0.0781 µM, OCI-P5x cells, with rucaparib 20 µM, 100% = cells with rucaparib alone.
[29] abbreviates: at 0.0781 µM, OCI-P5x cells, without rucaparib.
The mark [30] stands for this setting: at 0.313 µM, OCI-C5x cells, with rucaparib 10 µM, 100% = cells with rucaparib alone.
[31] abbreviates: at 0.313 µM, OCI-C5x cells, without rucaparib.
[32] abbreviates: at 0.313 µM, OCI-P5x cells, with rucaparib 20 µM, 100% = cells with rucaparib alone.
Setting [33] is: at 0.313 µM, OCI-P5x cells, without rucaparib.
[34] abbreviates: at 1.25 µM, OCI-C5x cells, with rucaparib 10 µM, 100% = cells with rucaparib alone.
The mark [35] stands for this setting: at 1.25 µM, OCI-C5x cells, without rucaparib.
The mark [36] stands for this setting: at 1.25 µM, OCI-P5x cells, with rucaparib 20 µM, 100% = cells with rucaparib alone.
Where [37] appears, read: at 1.25 µM, OCI-P5x cells, without rucaparib.
Setting [38] is: at 5 µM, OCI-C5x cells, with rucaparib 10 µM, 100% = cells with rucaparib alone.
The mark [39] stands for this setting: at 5 µM, OCI-C5x cells, without rucaparib.
Where [40] appears, read: at 5 µM, OCI-P5x cells, with rucaparib 20 µM, 100% = cells with rucaparib alone.
Setting [41] is: at 5 µM, OCI-P5x cells, without rucaparib.

The text below walks through data of PubChem BioAssay.

The source made the active and inactive calls.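 How the source made its calls, unless noted: active means normalized viability below 100% at a tested concentration; inactive means the rest.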

For orientation: viability means a read-out of living cells in per cent, often relative to untreated cells.

Take `CC1(C)C(OC2OC(C(=O)O)C(O)C(O)C2OC2OC(C(=O)O)C(O)C(O)C2O)CC[C@@]2(C)[C@H]1CC[C@]1(C)[C@H]2C(=O)C=C2[C@H]3C[C@@](C)(C(=O)O)CC[C@]3(C)CC[C@]21C` (some centres undefined): the figures for the fold change in assay [1] (setting [4]) and in assay [1] (setting [5]) were 0.916 (inactive) and 0.946, respectively. Further, the figures for the cell count in assay [1] (setting [6]) and in assay [1] (setting [7]) were 8230 and 8990, respectively. Besides, the figures for the z-score in assay [2] (setting [8]) and in assay [2] (setting [9]) were -0.0747 (inactive) and -0.803, respectively.
For `Cc1[nH]c2ccccc2c1CCNC(=O)c1cccs1`, the fold change is 0.913 (inactive) in assay [1] (setting [4]) and 0.438 in assay [1] (setting [5]). In addition, the cell count in assay [1] (setting [6]) worked out at 7830; in assay [1] (setting [7]) it was 8570. Moreover, the z-score was -0.422 (inactive) in assay [2] (setting [8]) and 0.75 in assay [2] (setting [9]).
Take `CN(C)CCOc1ccc(-c2nc(-c3ccc4c(c3)CCC4=NO)c(-c3ccncc3)[nH]2)cc1`: the fold change is 0.921 (inactive) in assay [1] (setting [4]) and 1.04 in assay [1] (setting [5]). Moreover, the cell count was 6630 in assay [1] (setting [6]) and 7200 in assay [1] (setting [7]). Besides, the z-score in assay [2] (setting [8]) was -0.178 (inactive); in assay [2] (setting [9]) it was 0.963. In addition, the viability was 124% (inactive) in assay [3] (setting [10]); 144% (inactive) in assay [3] (setting [11]); 72.5% (active) in assay [3] (setting [12]); 88.8% (active) in assay [3] (setting [13]); 121% (inactive) in assay [3] (setting [14]); 132% (inactive) in assay [3] (setting [15]). Also, the viability in assay [3] (setting [16]) is 70.7% (active); in assay [3] (setting [17]), 68.7% (active); in assay [3] (setting [18]) it was 121% (inactive); in assay [3] (setting [19]) it was 153% (inactive); in assay [3] (setting [20]), 70.2% (active); in assay [3] (setting [21]), 74.7% (active). The viability was 109% (inactive) in assay [3] (setting [22]); 138% (inactive) in assay [3] (setting [23]); 69.4% (active) in assay [3] (setting [24]); 73.6% (active) in assay [3] (setting [25]); 125% (inactive) in assay [3] (setting [26]); 133% (inactive) in assay [3] (setting [27]). Besides, the viability is 83.1% (active) in assay [3] (setting [28]); 111% (inactive) in assay [3] (setting [29]); 119% (inactive) in assay [3] (setting [30]); 140% (inactive) in assay [3] (setting [31]); 85.3% (active) in assay [3] (setting [32]); 114% (inactive) in assay [3] (setting [33]). Besides, the viability in assay [3] (setting [34]) is 120% (inactive); in assay [3] (setting [35]), 153% (inactive); in assay [3] (setting [36]), 78.5% (active); in assay [3] (setting [37]), 108% (inactive); in assay [3] (setting [38]), 136% (inactive); in assay [3] (setting [39]), 187% (inactive). Further, the viability was 1.04% (active) in assay [3] (setting [40]) and 102% (inactive) in assay [3] (setting [41]).
For the compound `NC(N)=NN=Cc1c(Cl)cccc1Cl`, the fold change in assay [1] (setting [4]) was 0.921 (inactive); in assay [1] (setting [5]), 0.613. Also, the cell count is 8130 in assay [1] (setting [6]) and 8830 in assay [1] (setting [7]). The results for the z-score in assay [2] (setting [8]) and in assay [2] (setting [9]) were -0.139 (inactive) and -0.245, respectively.
In the case of `CCc1cc2c(cc1CC)CC(NCC(O)c1ccc(O)c3[nH]c(=O)ccc13)C2` (centres undefined), the fold change in assay [1] (setting [4]) was 1.01 (inactive); in assay [1] (setting [5]), 0.491. For the same compound, the figures for the cell count in assay [1] (setting [6]) and in assay [1] (setting [7]) were 7460 and 7410, respectively. The values for the z-score in assay [2] (setting [8]) and in assay [2] (setting [9]) were -0.199 (inactive) and -0.118, respectively.
Consider `CCCc1ccc(OCC(=O)N(Cc2nc(-c3cccnc3)no2)C(C)C)cc1`, for which the fold change was 0.834 (inactive) in assay [1] (setting [4]) and 0.57 in assay [1] (setting [5]). Moreover, the cell count is 6670 in assay [1] (setting [6]) and 7990 in assay [1] (setting [7]). The z-score in assay [2] (setting [8]) was -0.333 (inactive); in assay [2] (setting [9]), 0.238. Besides, the viability in assay [3] (setting [10]) is 116% (inactive); in assay [3] (setting [11]) it was 115% (inactive); in assay [3] (setting [12]), 98% (active); in assay [3] (setting [13]), 106% (inactive); in assay [3] (setting [14]) it was 125% (inactive); in assay [3] (setting [15]), 122% (inactive). The viability in assay [3] (setting [16]) was 102% (inactive); in assay [3] (setting [17]), 98.6% (active); in assay [3] (setting [18]), 129% (inactive); in assay [3] (setting [19]) it was 104% (inactive); in assay [3] (setting [20]), 105% (inactive); in assay [3] (setting [21]), 101% (inactive). The viability in assay [3] (setting [22]) is 118% (inactive); in assay [3] (setting [23]), 110% (inactive); in assay [3] (setting [24]) it was 97.5% (active); in assay [3] (setting [25]) it was 102% (inactive); in assay [3] (setting [26]) it was 134% (inactive); in assay [3] (setting [27]), 114% (inactive). Besides, the viability is 104% (inactive) in assay [3] (setting [28]); 103% (inactive) in assay [3] (setting [29]); 120% (inactive) in assay [3] (setting [30]); 110% (inactive) in assay [3] (setting [31]); 98.3% (active) in assay [3] (setting [32]); 101% (inactive) in assay [3] (setting [33]). Moreover, the viability in assay [3] (setting [34]) was 115% (inactive); in assay [3] (setting [35]), 112% (inactive); in assay [3] (setting [36]), 103% (inactive); in assay [3] (setting [37]) it was 96.3% (active); in assay [3] (setting [38]), 99.7% (active); in assay [3] (setting [39]), 111% (inactive). The figures for the viability in assay [3] (setting [40]) and in assay [3] (setting [41]) were 93.2% (active) and 100% (inactive), respectively.
For the compound `OC(COc1cccc2ncccc12)CN1CCN(C2c3ccccc3C3C(c4ccccc42)C3(F)F)CC1` (centres undefined), the results for the fold change in assay [1] (setting [4]) and in assay [1] (setting [5]) were 1.04 (inactive) and 0.683, respectively. Besides, the figures for the cell count in assay [1] (setting [6]) and in assay [1] (setting [7]) were 5300 and 5090, respectively. The results for the z-score in assay [2] (setting [8]) and in assay [2] (setting [9]) were -0.428 (inactive) and 0.74, respectively.
`O=C(C=Cn1cnc(-c2cc(C(F)(F)F)cc(C(F)(F)F)c2)n1)NNc1cnccn1`: the fold change was 1.07 (inactive) in assay [1] (setting [4]) and 0.543 in assay [1] (setting [5]). In addition, the cell count amounted to 2320 in assay [1] (setting [6]) and 2170 in assay [1] (setting [7]). The z-score is -0.213 (inactive) in assay [2] (setting [8]) and -7.28 in assay [2] (setting [9]).
As for `CC(=O)ON=C1C(=O)N(Cc2cc(Cl)ccc2Cl)c2ccc(Cl)cc21`, the fold change in assay [1] (setting [4]) is 0.848 (inactive); in assay [1] (setting [5]), 0.441. In addition, the cell count in assay [1] (setting [6]) turned out to be 7100; in assay [1] (setting [7]), 8370. For the same compound, the z-score in assay [2] (setting [8]) is -0.0209 (inactive); in assay [2] (setting [9]) it was 1.12.
As for `C=C1C(=CC=C2CCC[C@@]3(C)[C@H]2CC[C@H]3C(C)C=CC(C)C(C)C)CC(O)CC1O` (some centres undefined), the fold change is 0.932 (inactive) in assay [1] (setting [4]) and 0.78 in assay [1] (setting [5]). The cell count in assay [1] (setting [6]) worked out at 7360; in assay [1] (setting [7]), 7890. Besides, the results for the z-score in assay [2] (setting [8]) and in assay [2] (setting [9]) were -0.45 (inactive) and 1.18, respectively.
